Measured values from PubChem BioAssay (Tox21).
Records with an inconclusive call do not appear. Active and inactive are the calls of the source. Unless noted, calls come from the whole dose curve; as a rule, active = well fitted curve in the direction sought with a large enough effect in the repeat runs; inconclusive = weak or mixed curves; inactive = no such curve, though single readings can be large; an effect the other way counts as inactive or inconclusive.

Columns and labels:
[1] = qHTS assay to identify small molecule agonists of the peroxisome proliferator-activated receptor delta (PPARd) signaling pathway - cell viability counter screen (AID 743211); note: nearly all actives have a fitted effect of over 55% in size
How it was run: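 HEK293H PPARd-bla, 3000 cells/well; 5 h preincubation 37C/5% CO2; cpd in DMSO, 17 h 37C; B/G FRET substrate 2 h RT; CellTiter-Glo 30 min RT, luminescence.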

[2] = target: Peroxisome proliferator-activated receptor delta (Homo sapiens) (UniProt Q03181); experiment: qHTS assay to identify small molecule agonists of the peroxisome proliferator-activated receptor delta (PPARd) signaling pathway (AID 743212; calls by dose curve)
Peroxisome proliferator-activated receptor delta (Homo sapiens), sequence (Q03181 whole entry, looked up): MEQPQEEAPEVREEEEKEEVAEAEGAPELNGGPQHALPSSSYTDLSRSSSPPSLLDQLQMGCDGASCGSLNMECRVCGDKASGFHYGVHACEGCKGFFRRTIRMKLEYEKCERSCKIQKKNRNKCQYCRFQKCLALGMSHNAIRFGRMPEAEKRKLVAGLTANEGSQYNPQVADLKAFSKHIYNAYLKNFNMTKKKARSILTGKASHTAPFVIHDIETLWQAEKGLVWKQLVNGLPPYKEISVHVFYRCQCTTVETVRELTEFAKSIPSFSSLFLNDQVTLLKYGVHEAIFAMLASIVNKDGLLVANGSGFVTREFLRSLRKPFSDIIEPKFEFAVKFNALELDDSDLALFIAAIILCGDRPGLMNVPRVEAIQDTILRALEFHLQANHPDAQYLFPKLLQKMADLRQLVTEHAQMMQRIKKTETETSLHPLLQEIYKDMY
How it was run: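 HEK293H UAS-bla reporter cells, human PPARd system; compounds delivered in DMSO after 5 h plating, then at 37 C. Beta-lactamase FRET read, 2 h RT substrate step.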

[3] = qHTS assay to identify small molecule antagonists of the peroxisome proliferator-activated receptor delta (PPARd) signaling pathway - cell viability counter screen (AID 743213); note: nearly all actives have a fitted effect of over 50% in size
How it was run: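 CellTiter-Glo was added to PPARd-bla HEK293H wells following 17 h compound treatment in the presence of 300 nM L165041. Luminescence was recorded after 30 min at room temperature.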

[4] = target: Peroxisome proliferator-activated receptor delta (Homo sapiens) (UniProt Q03181); experiment: qHTS assay to identify small molecule antagonists of the peroxisome proliferator-activated receptor delta (PPARd) signaling pathway (AID 743215; active = well fitted inhibition curve with a large enough effect in the signal ratio in the repeat runs, not every such curve was filed as active; the % refers to the signal ratio;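 note: cells stimulated with agonist L165041 at 300 nM final during compound exposure; series mostly up to about 62 µM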)
How it was run: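 PPARd-bla HEK293H cells (UAS-bla reporter) preincubated 5 h, then given compound plus 300 nM final L165041 agonist for 17 h at 37 C. Beta-lactamase activity read by LiveBLAzer B/G FRET substrate fluorescence after 2 h at room temperature.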

[5] = target: Bile acid receptor (Homo sapiens) (UniProt Q96RI1); experiment: qHTS assay to identify small molecule antagonists of the farnesoid-X-receptor (FXR) signaling pathway (AID 743217; active = well fitted inhibition curve with a large enough effect in the signal ratio in the repeat runs, not every such curve was filed as active; the % refers to the signal ratio)
Bile acid receptor (Homo sapiens), sequence (Q96RI1 whole entry, looked up): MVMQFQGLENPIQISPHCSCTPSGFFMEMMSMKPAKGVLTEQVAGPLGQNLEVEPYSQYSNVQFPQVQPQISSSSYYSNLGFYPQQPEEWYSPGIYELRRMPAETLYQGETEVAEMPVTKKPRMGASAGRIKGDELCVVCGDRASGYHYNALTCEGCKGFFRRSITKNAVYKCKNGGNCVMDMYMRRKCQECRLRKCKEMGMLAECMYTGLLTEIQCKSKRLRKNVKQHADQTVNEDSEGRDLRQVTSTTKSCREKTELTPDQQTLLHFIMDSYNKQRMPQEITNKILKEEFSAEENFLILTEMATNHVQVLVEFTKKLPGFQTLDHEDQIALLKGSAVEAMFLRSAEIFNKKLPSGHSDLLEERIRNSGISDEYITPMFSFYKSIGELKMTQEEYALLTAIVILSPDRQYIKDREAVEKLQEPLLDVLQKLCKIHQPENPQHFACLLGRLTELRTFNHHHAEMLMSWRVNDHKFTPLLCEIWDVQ
How it was run: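 FXR-UAS-bla HEK 293T cells (beta-lactamase reporter) given compound plus chenodeoxycholic acid (50 uM final), 16 h at 37C. LiveBLAzer B/G FRET substrate added for 2 h at room temperature; fluorescence read.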

[6] = qHTS assay to identify small molecule agonists of the farnesoid-X-receptor (FXR) signaling pathway - cell viability counter screen (AID 743218); note: nearly all actives have a fitted effect of over 45% in size
How it was run: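 FXR-UAS-bla HEK 293T cells exposed to compounds for 16 h at 37C. Cytotoxicity read in the same wells by CellTiter-Glo luminescence after 30 min at room temperature, following the beta-lactamase FRET read.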

[7] = target: Bile acid receptor (Homo sapiens) (UniProt Q96RI1); experiment: qHTS assay to identify small molecule agonists of the farnesoid-X-receptor (FXR) signaling pathway (AID 743220; active = well fitted activation curve with a large enough effect in the signal ratio in the repeat runs, not every such curve was filed as active; the % refers to the signal ratio)
How it was run: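 Beta-lactamase reporter under UAS control in GeneBLAzer FXR HEK 293T cells (5000/well) measured with LiveBLAzer FRET substrate after 2 h at room temperature. Compound exposure lasted 16 h at 37C.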

[8] = qHTS assay to identify small molecule antagonists of the farnesoid-X-receptor (FXR) signaling pathway - cell viability counter screen (AID 743221; active = well fitted cell-killing curve with a large enough effect in the repeat runs, not every such curve was filed as active; note: nearly all actives have a fitted effect of over 50% in size)
How it was run: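 Luminescence from CellTiter-Glo measures cytotoxicity in GeneBLAzer FXR-UAS-bla HEK 293T cells. Cells were exposed to compounds with 50 uM chenodeoxycholic acid (final) for 16 h at 37 C, in wells also used for the reporter readout.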

[9] = target: Vitamin D3 receptor (Homo sapiens) (UniProt P11473); experiment: qHTS assay to identify small molecule agonists of the vitamin D receptor (VDR) signaling pathway (AID 743222; calls by dose curve)
Vitamin D3 receptor (Homo sapiens), sequence (P11473 whole entry, looked up): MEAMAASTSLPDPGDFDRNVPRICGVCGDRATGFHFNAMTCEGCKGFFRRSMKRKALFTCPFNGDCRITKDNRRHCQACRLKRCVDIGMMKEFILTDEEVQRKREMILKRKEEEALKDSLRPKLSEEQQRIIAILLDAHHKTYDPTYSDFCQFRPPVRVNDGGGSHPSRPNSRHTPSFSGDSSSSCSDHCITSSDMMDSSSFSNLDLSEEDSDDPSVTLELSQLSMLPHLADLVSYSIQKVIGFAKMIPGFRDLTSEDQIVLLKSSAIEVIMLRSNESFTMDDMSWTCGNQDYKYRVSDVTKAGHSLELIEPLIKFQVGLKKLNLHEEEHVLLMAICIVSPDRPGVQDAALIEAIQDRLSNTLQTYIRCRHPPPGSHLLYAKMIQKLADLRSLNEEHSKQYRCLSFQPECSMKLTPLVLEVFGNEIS
How it was run: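 VDR-bla cells plated 4 h at 37 C, then exposed to compounds for 16 h at 37 C. Beta-lactamase reporter activity measured by fluorescence after 2 h room-temperature loading with LiveBLAzer B/G FRET substrate.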

[10] = target: Vitamin D3 receptor (Homo sapiens) (UniProt P11473); experiment: qHTS assay to identify small molecule antagonists of the vitamin D receptor (VDR) signaling pathway (AID 743223; active = well fitted inhibition curve with a large enough effect in the signal ratio in the repeat runs, not every such curve was filed as active; the % refers to the signal ratio)
How it was run: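 Antagonist mode uses 1alpha,25-dihydroxyvitamin D3 at 3 nM final as stimulus. VDR-bla cells receive compounds in DMSO, incubate 16 h at 37C, then a beta-lactamase FRET substrate for 2 h at room temperature before fluorescence measurement.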

[11] = qHTS assay to identify small molecule agonists of the vitamin D receptor (VDR) signaling pathway - cell viability counter screen (AID 743224); note: series mostly up to about 63 µM; nearly all actives have a fitted effect of over 50% in size
How it was run: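 VDR-bla cells, 4 h after plating, exposed to compounds for 16 h at 37C; viability then read in the same wells as CellTiter-Glo luminescence after 30 min at room temperature, following the bla FRET read.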

[12] = qHTS assay to identify small molecule antagonists of the vitamin D receptor (VDR) signaling pathway - cell viability counter screen (AID 743225); note: nearly all actives have a fitted effect of over 50% in size
How it was run: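 Read-out: CellTiter-Glo luminescence measured 30 min after reagent addition at room temperature. Cells were VDR-bla HEK 293T exposed 16 h at 37C, 5% CO2, to compound with 3 nM final calcitriol agonist.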

[13] = qHTS assay to identify small molecule agonists of the NFkB signaling pathway (AID 1159509; active = well fitted curve in the direction sought with a large enough effect in the signal ratio in the repeat runs, not every such curve was filed as active; the % refers to the signal ratio; note: series mostly up to about 61 µM)
How it was run: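 NFkB-bla ME-180 cells with a beta-lactamase reporter under an NF-kB response element were plated overnight, treated with compounds in DMSO for 5 hr at 37 C, then loaded with FRET substrate for 1.5 hr at room temperature.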

[14] = qHTS assay to identify small molecule agonists of the NFkB signaling pathway - cell viability counter screen (AID 1159515; calls by dose curve; note: series mostly up to about 61 µM; nearly all actives have a fitted effect of over 55% in size)
How it was run: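 NFkB-bla ME-180 cells, 2,000/well, plated overnight at 37 C; compound added for 5 hr at 37 C. Viability read in the same wells as the bla reporter, by CellTiter-Glo luminescence after 30 min at room temperature.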

[15] = qHTS assay to identify small molecule agonists of the endoplasmic reticulum stress response signaling pathway (AID 1159516; active = well fitted activation curve with a large enough effect in the signal ratio in the repeat runs, not every such curve was filed as active; the % refers to the signal ratio)
How it was run: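 CellSensor ESRE-bla HeLa cells, 1,500 per well, plated overnight, then exposed to compounds for 5 hr at 37 C. Beta-lactamase reporter read with LiveBLAzer B/G FRET substrate after 2 hr at room temperature, 405 nm excitation, 460 and 530 nm emission.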

[16] = target: Nuclear receptor ROR-gamma (Homo sapiens) (UniProt P51449); experiment: qHTS assay to identify small molecule antagonists of the retinoid-related orphan receptor gamma (ROR-gamma) signaling pathway (AID 1159521)
How it was run: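 CHO Tet-on RORγ, RORE-luc reporter. Cpd 2 h pre-incubation, then dox hyclate 1 uM final, 16 h, 37 C/5% CO2. ONE-Glo luminescence; decrease = antagonist.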

[17] = qHTS assay to identify small molecule agonists of the AP-1 signaling pathway (AID 1159526; calls by dose curve)
[18] = qHTS assay to identify small molecule agonists of the endoplasmic reticulum stress response signaling pathway - cell viability counter screen (AID 1159517; calls by dose curve)
How it was run: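 Cells, HeLa ESRE-bla; density, 1,500/well; dosing, 5 hr at 37 C, 5% CO2; readout, CellTiter-Glo luminescence after 30 min RT.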

[19] = qHTS assay to identify small molecule antagonists of the retinoid-related orphan receptor gamma (ROR-gamma) signaling pathway - cell viability counter screen (AID 1159520); note: nearly all actives have a fitted effect of over 50% in size
How it was run: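 Cytotoxicity was read from cellular ATP (CellTiter-Glo luminescence) after 16 hr at 37 C with 1 uM doxycycline induction. The inducer was added 2 hr after compound transfer to Tet-on ROR gamma CHO cells.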

[20] = qHTS assay to identify small molecule agonists of the AP-1 signaling pathway - cell viability counter screen (AID 1159525; calls by dose curve; note: nearly all actives have a fitted effect of over 55% in size)
How it was run: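 Luminescent ATP readout (Cell Titer Glo, 30 min RT), normalised to DMSO and tetra n-octyl ammonium bromide controls. Cells were ME-180 AP-1-bla in 0.5% dialyzed FBS Opti-MEM, with a 5 h, 37 °C compound exposure.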

Measured: Potency

N#CCCOCCOCCC#N
inactive: [1] | [2] | [3] | [4] | [5] | [6] | [7] | [8] | [9] | [10] | [11] | [12] | [13] | [14] | [15] | [16] | [17]

Cc1cccc(NC(=S)N(C)C)c1
inactive: [1] | [2] | [3] | [4] | [5] | [6] | [7] | [8] | [9] | [10] | [11] | [12] | [13] | [15] | [18] | [19] | [16] | [20] | [17]

C=C(C)C(=O)OC1CC(C)CC(C)(C)C1 (stereo unspecified)
inactive: [1] | [2] | [4] | [5] | [6] | [7] | [8] | [9] | [10] | [11] | [12] | [13] | [14] | [15] | [19] | [17]

CC(C)CCC(=O)CCC(C)C
inactive: [1] | [3] | [6] | [9] | [10] | [11] | [12] | [13] | [14] | [15] | [19] | [16] | [20] | [17]

CC(=O)OC(C(=O)c1ccccc1)c1ccccc1 (stereo unspecified)
inactive: [1] | [2] | [3] | [5] | [6] | [7] | [11] | [12] | [13] | [14] | [15] | [19] | [16] | [20] | [17]

O=C(O)c1ccc(OCCN2CCCCC2)cc1
inactive: [1] | [2] | [3] | [4] | [6] | [8] | [9] | [10] | [11] | [12] | [13] | [14] | [15] | [19] | [20] | [17]

O=C(O)CCNC(=O)c1ccccc1
inactive: [1] | [2] | [3] | [4] | [6] | [8] | [13] | [14] | [15] | [19] | [16] | [17]

O=S(=O)(O)c1cc(O)ccc1O
inactive: [2] | [3] | [4] | [8] | [9] | [10] | [11] | [12] | [13] | [15] | [18] | [19] | [16] | [17]

COC(/C=C(\C)CCC=C(C)C)OC
inactive: [1] | [2] | [3] | [4] | [5] | [6] | [7] | [8] | [9] | [10] | [11] | [12] | [13] | [15] | [18] | [16] | [20] | [17]
